Screens deposited in PubChem BioAssay by University of Kansas High Throughput Screening Laboratory.
This is a sample that favours compounds with a hit; in the whole collection about 3.5% have one here.
Pf apPOL block: Pf-apPOL inhibitors, biochemical, fluorescence. 0.25% of 210,000 active. inhibition, % at 10 µM. Recombinant Pf-apPOL, molecular beacon fluorescence, 1.5 h
mHTT-CaM PPI inh: mutant huntingtin-calmodulin interaction inhibitors – biochemical, AlphaScreen, primary screen. P42858. AlphaScreen His-mHTT/GST-CaM binding, luminescence. 3.6% of 190,000 active. inhibition, % at 15 µM
Target sequence (P42858 whole entry, looked up, change not shown): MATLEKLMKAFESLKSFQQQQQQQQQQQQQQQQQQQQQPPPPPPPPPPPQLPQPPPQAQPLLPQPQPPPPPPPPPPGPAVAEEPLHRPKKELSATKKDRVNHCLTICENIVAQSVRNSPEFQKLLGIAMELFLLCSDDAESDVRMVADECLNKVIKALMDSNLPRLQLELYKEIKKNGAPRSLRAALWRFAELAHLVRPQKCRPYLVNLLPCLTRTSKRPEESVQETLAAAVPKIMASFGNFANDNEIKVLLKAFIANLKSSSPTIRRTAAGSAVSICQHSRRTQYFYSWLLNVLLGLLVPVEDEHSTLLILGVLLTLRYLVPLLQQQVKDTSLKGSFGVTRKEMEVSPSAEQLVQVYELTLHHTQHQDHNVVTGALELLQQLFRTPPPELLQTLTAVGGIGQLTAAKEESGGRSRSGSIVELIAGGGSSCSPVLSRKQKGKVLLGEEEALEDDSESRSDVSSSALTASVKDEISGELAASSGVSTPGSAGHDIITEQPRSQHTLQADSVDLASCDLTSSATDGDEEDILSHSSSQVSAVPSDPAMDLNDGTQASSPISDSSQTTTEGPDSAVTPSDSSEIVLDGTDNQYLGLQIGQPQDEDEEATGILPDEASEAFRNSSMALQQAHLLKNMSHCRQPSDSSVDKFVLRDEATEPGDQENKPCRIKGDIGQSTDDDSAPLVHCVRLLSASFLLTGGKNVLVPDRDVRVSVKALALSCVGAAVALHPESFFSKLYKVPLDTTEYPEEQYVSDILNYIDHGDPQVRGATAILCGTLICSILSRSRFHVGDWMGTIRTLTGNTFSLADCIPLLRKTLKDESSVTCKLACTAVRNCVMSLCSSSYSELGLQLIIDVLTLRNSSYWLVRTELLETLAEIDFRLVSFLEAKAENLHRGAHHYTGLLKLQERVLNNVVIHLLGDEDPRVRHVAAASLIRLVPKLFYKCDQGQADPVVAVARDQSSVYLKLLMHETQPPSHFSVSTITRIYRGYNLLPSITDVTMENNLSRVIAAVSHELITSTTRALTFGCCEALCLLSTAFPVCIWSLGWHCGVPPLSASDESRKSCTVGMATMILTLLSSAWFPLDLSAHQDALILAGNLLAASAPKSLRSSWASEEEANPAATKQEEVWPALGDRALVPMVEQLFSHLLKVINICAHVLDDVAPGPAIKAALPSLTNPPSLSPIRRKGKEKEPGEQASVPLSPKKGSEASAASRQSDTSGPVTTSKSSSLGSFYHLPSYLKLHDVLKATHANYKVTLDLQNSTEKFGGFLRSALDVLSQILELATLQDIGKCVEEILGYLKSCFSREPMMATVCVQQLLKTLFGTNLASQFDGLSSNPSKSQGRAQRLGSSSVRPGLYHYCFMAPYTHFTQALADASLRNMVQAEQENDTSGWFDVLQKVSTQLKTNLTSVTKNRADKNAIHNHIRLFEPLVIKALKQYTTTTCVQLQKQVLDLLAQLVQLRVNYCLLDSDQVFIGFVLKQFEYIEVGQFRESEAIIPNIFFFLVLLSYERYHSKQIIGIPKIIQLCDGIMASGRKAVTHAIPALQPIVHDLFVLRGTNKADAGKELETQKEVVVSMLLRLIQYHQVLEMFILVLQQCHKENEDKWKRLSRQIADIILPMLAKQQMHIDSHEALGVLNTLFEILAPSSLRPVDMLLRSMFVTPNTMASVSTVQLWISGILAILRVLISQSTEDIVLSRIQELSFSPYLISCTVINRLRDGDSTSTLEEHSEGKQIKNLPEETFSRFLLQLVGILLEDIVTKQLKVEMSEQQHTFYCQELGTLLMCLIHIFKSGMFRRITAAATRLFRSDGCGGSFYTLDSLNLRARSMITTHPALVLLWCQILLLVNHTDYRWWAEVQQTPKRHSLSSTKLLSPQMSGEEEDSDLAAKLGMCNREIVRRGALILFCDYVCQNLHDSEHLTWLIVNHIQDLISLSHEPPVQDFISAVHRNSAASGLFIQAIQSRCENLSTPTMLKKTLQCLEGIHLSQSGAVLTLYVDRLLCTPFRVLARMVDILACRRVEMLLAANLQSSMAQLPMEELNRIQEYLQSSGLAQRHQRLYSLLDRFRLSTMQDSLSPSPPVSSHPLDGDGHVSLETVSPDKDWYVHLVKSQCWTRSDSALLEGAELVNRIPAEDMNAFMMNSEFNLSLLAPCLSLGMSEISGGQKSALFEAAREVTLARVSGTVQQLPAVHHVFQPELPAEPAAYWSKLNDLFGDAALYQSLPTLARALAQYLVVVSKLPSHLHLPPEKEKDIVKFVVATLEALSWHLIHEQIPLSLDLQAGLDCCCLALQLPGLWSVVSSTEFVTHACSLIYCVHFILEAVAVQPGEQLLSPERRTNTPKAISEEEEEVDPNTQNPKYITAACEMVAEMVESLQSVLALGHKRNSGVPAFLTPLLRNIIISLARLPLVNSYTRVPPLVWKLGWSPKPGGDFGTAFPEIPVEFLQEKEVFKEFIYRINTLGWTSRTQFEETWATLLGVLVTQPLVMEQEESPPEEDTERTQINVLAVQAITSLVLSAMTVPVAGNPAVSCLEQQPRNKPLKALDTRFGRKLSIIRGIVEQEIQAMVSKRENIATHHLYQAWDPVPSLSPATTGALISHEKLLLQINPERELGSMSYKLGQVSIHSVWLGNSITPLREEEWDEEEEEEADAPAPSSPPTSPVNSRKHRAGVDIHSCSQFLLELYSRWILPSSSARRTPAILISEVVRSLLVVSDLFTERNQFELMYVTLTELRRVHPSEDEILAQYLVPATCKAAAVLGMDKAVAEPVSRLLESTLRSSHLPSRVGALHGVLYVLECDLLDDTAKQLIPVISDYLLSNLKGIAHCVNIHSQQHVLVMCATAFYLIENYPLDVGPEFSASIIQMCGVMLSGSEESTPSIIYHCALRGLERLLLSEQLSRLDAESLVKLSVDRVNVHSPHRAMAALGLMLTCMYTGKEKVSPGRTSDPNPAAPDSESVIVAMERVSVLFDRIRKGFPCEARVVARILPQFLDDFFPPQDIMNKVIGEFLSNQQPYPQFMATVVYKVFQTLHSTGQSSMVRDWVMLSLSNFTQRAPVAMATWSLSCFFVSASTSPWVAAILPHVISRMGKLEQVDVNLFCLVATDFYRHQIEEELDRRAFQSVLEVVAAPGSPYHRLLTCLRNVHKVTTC
Large screens that a line does not name were inactive; ! = a repeat was not active. Cut-off read from the data, not from the text of the source: active = inhibition above about 50%; inactive = the rest.

O=C1OC(c2ccccc2[N+](=O)[O-])=N/C1=C\c1ccc2c(c1)OCO2	none
CCCOc1ccc2c3c(c(=O)oc2c1C)CCC3	none
Cc1ccc(NC(=O)CSc2nnc3c(n2)[nH]c2ccccc23)cc1Cl	mHTT-CaM PPI inh 53
Cc1[nH]c2ccccc2c1C(C[N+](=O)[O-])c1ccco1 (centres undefined)	none
COc1cc(OC)cc(N2CCN(Cc3ccc(F)cc3)C(C)C2=O)c1 (centres undefined)	mHTT-CaM PPI inh 79
COc1ccc2cc3cc(C(=O)N(C)c4ccccc4)sc3nc2c1	none
Cc1ccc(-c2ccc(C=C3C(=O)OC(C)(C)OC3=O)o2)cc1	none
CCN(CC)c1ccc(Nc2nc(-c3ccc(Cl)c(Cl)c3)cs2)cc1	mHTT-CaM PPI inh 97
O=C1CCC(=O)N1c1ccc(Sc2ccc([N+](=O)[O-])cc2)cc1	none
CCc1cc(-c2n[nH]c(C)c2-c2ccccc2)c(O)cc1O	mHTT-CaM PPI inh 69
O=C(c1ccc2c(c1)CC(=O)N2Cc1ccccc1)N1CCN(c2ccccn2)CC1	mHTT-CaM PPI inh 54
COc1cc(OC)c(OC)cc1CNc1sc2c(c1C(=O)Nc1ccccc1OC)CCC2	mHTT-CaM PPI inh 53
O=C(NN1CCOCC1)c1ccc(Br)cc1	Pf apPOL block 56
COc1ccc(-c2ccc(/C=C3\Sc4ccccc4C3=O)o2)c([N+](=O)[O-])c1	mHTT-CaM PPI inh 51
CCOc1ccccc1CNC(=O)c1cnc(OC)nc1	none
O=C(c1ccc(F)cc1)N1CCC(CCNS(=O)(=O)c2cccc(Cl)c2)CC1	none
COc1cccc(CC(=O)Nc2nnc(C3CC(=O)N(c4ccccc4)C3)o2)c1 (centres undefined)	mHTT-CaM PPI inh 87
O=[N+]([O-])c1ccc2[nH]c3c(c2c1)CCCC3=NCc1ccccc1	none
CN(C)c1ccc(C(=O)N2CCCC(c3ccnc(Nc4ccc(F)cc4)n3)C2)cc1 (centres undefined)	mHTT-CaM PPI inh 88.3
CC(C)C1C(=O)N(Cc2cn(Cc3ccco3)nn2)CCS(=O)(=O)N1Cc1ccc(-c2ccncc2)cc1 (centres undefined)	none
Cc1ccc(Cl)cc1N1CCN(C(=O)c2ccc(Cl)cc2)C(C)C1=O (centres undefined)	none
CC(C)(C)c1nnc(NC(=O)C2CC(=O)N(CCc3c[nH]c4ccc(Cl)cc34)C2)s1 (centres undefined)	mHTT-CaM PPI inh 55
CCN(CC)c1ccc2cc(C(N)=O)c(=Nc3ccc(C)cc3)oc2c1	none
CN(C)c1nc(Oc2ccc(OCc3ccccc3)nn2)nc(N(C)C)n1	none
O=C(Nc1nccs1)C1CC(=O)N(CCc2c[nH]c3ccc(Cl)cc23)C1 (centres undefined)	mHTT-CaM PPI inh 63
CN1CCN(c2ccc([N+](=O)[O-])c(Sc3cccc4cccnc34)c2)CC1	none
COc1ccccc1C1=NOC(C(=O)Nc2cc(C)nn2-c2ccccc2)C1 (centres undefined)	none
N#CC1=C(N)SC(N)=C(C#N)C1c1cccs1	mHTT-CaM PPI inh 63!
COc1cccc(Oc2c(C(F)(F)F)oc3c(CN(C)C)c(O)ccc3c2=O)c1	none
CCN(CC)C(=O)CNC(=O)c1nn(-c2ccc(OC)c(OC)c2)c(=O)c2ccccc12	none
CCCC(=O)N1CCC2(CC1)NC(=O)c1c(Cl)cccc1N2	none
COCCn1cc2c3c(cccc31)CN(C(=O)COc1cccc(C)c1)CC2	none
CCCCC1(CC(=O)Nc2ccc(F)cc2)C(=O)N(c2ccccc2)N(c2ccccc2)C1=O	mHTT-CaM PPI inh 98
O=C1C2C3CC(C(Br)C3Br)C2C(=O)N1c1ccc([N+](=O)[O-])cc1 (centres undefined)	none
O=C(NCCc1c[nH]c2ccccc12)Nc1ccc(Cl)cc1	none (no result: mHTT-CaM PPI inh)
CCn1c(NC(=O)c2ccccc2)nc2ccccc21	mHTT-CaM PPI inh 53
CCN(Cc1ccccc1)c1cc2c(c3c1ccn3C)C1CCC2O1 (centres undefined)	none
Cn1cc(Br)c(NC(=O)CSc2cc(C(F)(F)F)cc(C(F)(F)F)c2)n1	none (no result: mHTT-CaM PPI inh)
COCC(=O)N1CCCc2ccc(NC(=O)c3ccc4nsnc4c3)cc21	none
COc1cc(C=C2SC(=S)N(c3ccc(C(=O)O)c(O)c3)C2=O)ccc1O	mHTT-CaM PPI inh 70
Cc1cccc(C2c3cccn3CCN2C(=O)CC(=O)NC(C)C)c1 (centres undefined)	none
N#CC1=C(N)n2c(s/c(=C\c3ccco3)c2=O)=C(C#N)C1c1ccco1 (centres undefined)	none
Cc1sc2nc(C)n(Cc3c(F)cccc3F)c(=O)c2c1C	none
COc1nn(C)cc1C(=O)Nc1ccc(-c2ccc(N3CCCC3)nn2)cc1	none
